Test system: Vero E6 infected with SARS-CoV-2
Assay: inhibition of SARS-CoV-2 cytopathic effect; higher = more antiviral protection, active = above 15
Conditions: 48 h

Measured: inhibition of SARS-CoV-2 cytopathic effect

CCCOCCn1c(=O)c(N2CCN(CCO)CC2)nc2cnc(-c3ccc(OC)nc3)cc21
inactive: 1 nM 0.37% | 8.33 nM 0.25% | 100 nM -0.91% | 833.33 nM -1.66% | 10000 nM -1.9%

CCCCOc1cc(C(=O)OCCN(CC)CC)ccc1N [oxybuprocaine]
inactive: 1 nM 0.54% | 8.33 nM 0.93% | 100 nM 5.2% | 833.33 nM 3.06% | 10000 nM -0.68%

CCc1ccc(C2=CC(C)(C)Sc3ccc(C#Cc4ccc(C(=O)O)cc4)cc32)cc1
inactive: 1 nM 0.1% | 8.33 nM 2.14% | 100 nM 1.4% | 833.33 nM 1.53% | 10000 nM 3.68%

Nc1ncnc2c1ncn2[C@@H]1O[C@H](COP(=O)(O)OP(=O)(O)OP(=O)(O)O)[C@@H](O)[C@H]1O
inactive: 1 nM -0.89% | 8.33 nM -1.33% | 100 nM -0.6% | 833.33 nM 2.57% | 10000 nM 2.48%

C[n+]1cccc(C(=O)[O-])c1 [trigonelline]
inactive: 1 nM 5.14% | 8.33 nM 3.85% | 100 nM 1.81% | 833.33 nM 1.44% | 10000 nM 0.82%

CCOC(=O)[C@H](Cc1ccccc1)NC(=O)c1cc(Cl)c(OCCN2CCN(C)CC2)c(Cl)c1O
inactive: 1 nM -1.93% | 8.33 nM 1.91% | 100 nM 0.81% | 833.33 nM -1.07% | 10000 nM 2.79%

NC[C@H](O)c1ccc(O)c(O)c1 [norepinephrine]
inactive: 1 nM 1.39% | 8.33 nM -0.56% | 100 nM -2.09% | 833.33 nM 0.33% | 10000 nM -1.61%

CCO/N=C(\C(=O)N[C@@H]1C(=O)N2C(C(=O)[O-])=C(Sc3nc(-c4cc[n+](C)cc4)cs3)CS[C@H]12)c1nsc(NP(=O)(O)O)n1 [ceftaroline-fosamil]
inactive: 1 nM 3.38% | 8.33 nM 2.02% | 100 nM 4.54% | 833.33 nM 4.34% | 10000 nM 3.55%

CC(=O)N[C@@H](Cc1c[nH]c2ccccc12)C(=O)OCc1cc(C(F)(F)F)cc(C(F)(F)F)c1
inactive: 1 nM 0.3% | 8.33 nM 1.3% | 100 nM 2.32% | 833.33 nM 1.61% | 10000 nM 4%

N#CC(Cc1ccc(O)cc1)c1ccc(O)cc1 (stereo not given) [diarylpropionitrile]
inactive: 1 nM -1.07% | 8.33 nM 1.57% | 100 nM -1.11% | 833.33 nM -3.56% | 10000 nM -1.54%

COC(=O)C1=C(C)NC(C)=C(C(=O)OCCCN2CCC(c3ccccc3)(c3ccccc3)CC2)[C@@H]1c1cccc([N+](=O)[O-])c1 [dexniguldipine]
inactive: 1 nM 1.4% | 8.33 nM 0.16% | 100 nM 2.09% | 833.33 nM -3.36% | 10000 nM -4.64%

COC1=C(OC)C(=O)C(CCCCCCCCCCO)=C(C)C1=O [idebenone]
inactive: 1 nM -0.23% | 8.33 nM -3.04% | 100 nM -0.1% | 833.33 nM 0.64% | 10000 nM 0.26%

C[N+]1(C)CCC(OC(=O)C(c2ccccc2)c2ccccc2)CC1
inactive: 1 nM -1.59% | 8.33 nM 2.05% | 100 nM 1.2% | 833.33 nM 1.67% | 10000 nM 1.67%

CN(C)CCOc1ccc(-c2nc(-c3ccncc3)c(-c3ccc4c(c3)CC/C4=N\O)[nH]2)cc1
inactive: 1 nM -0.13% | 8.33 nM -0.36% | 100 nM 2.34% | 833.33 nM -0.51% | 10000 nM 6.82%

C[C@H](Nc1cc(NS(=O)(=O)N2CCC2)nc(SCc2cccc(F)c2F)n1)[C@@H](O)CO
inactive: 1 nM 3.09% | 8.33 nM 1.5% | 100 nM 0.2% | 833.33 nM 0.91% | 10000 nM 2.14%

C=CC(=O)Nc1cc2c(Nc3ccc(F)c(Cl)c3)ncnc2cc1OCCCN1CCOCC1 [canertinib]
inactive: 1 nM 2.3% | 8.33 nM -2.25% | 100 nM -6.93% | 833.33 nM -13.4% | 10000 nM -20.1%

Clc1ccc(CCCOCCCN2CCCCC2)cc1 [pitolisant]
inactive: 1 nM 1.67% | 8.33 nM 1.19% | 100 nM -1.62% | 833.33 nM -2.26% | 10000 nM -0.08%

Cc1sc(C)c(C(=O)NC2(c3ccc(C(=O)O)cc3)CC2)c1Cc1ccc(C(F)(F)F)cc1
inactive: 1 nM -1.32% | 8.33 nM -0.56% | 100 nM -0.49% | 833.33 nM -1.38% | 10000 nM 1.12%

CCC(C)(C)c1ccc(CC(C)CN2C[C@@H](C)O[C@@H](C)C2)cc1 (stereo not given in full) [amorolfine]
inactive: 1 nM 1.24% | 8.33 nM 0.11% | 100 nM 1.63% | 833.33 nM 3.07% | 10000 nM 1.19%

CCN(CC)CC(=O)Nc1c(C)cccc1C [lidocaine]
inactive: 1 nM 0.85% | 8.33 nM 1.24% | 100 nM 0.45% | 833.33 nM 1.31% | 10000 nM -0.93%

COc1cc2/c(=N/c3ccc(Br)cc3F)nc[nH]c2cc1OCC1CCN(C)CC1 [vandetanib]
inactive: 1 nM -1.28% | 8.33 nM 2.63% | 100 nM -1.67% | 833.33 nM -6.04% | 10000 nM -3.93%

O=C(/C=C/c1ccc(O)c(O)c1)c1ccc(O)cc1O [butein]
inactive: 1 nM -0.13% | 8.33 nM 0.3% | 100 nM 1.11% | 833.33 nM 2.97% | 10000 nM 12.1%

CN1C(=O)N[C@H](Cc2c[nH]c3c(Cl)cccc23)C1=O [necrostatin-2]
inactive: 1 nM -3.13% | 8.33 nM -7.04% | 100 nM -6.01% | 833.33 nM -0.96% | 10000 nM -5.96%

COc1cc(N)c(Cl)cc1C(=O)N[C@@H]1CCN(CCCOc2ccc(F)cc2)C[C@@H]1OC (racemic) [cisapride]
inactive: 1 nM -0.68% | 8.33 nM -0.92% | 100 nM 1.02% | 833.33 nM 2.56% | 10000 nM -4.6%

O=C1Nc2ccc(Cl)c3c2C1(CCCCN1CC=C(c2ccc(Cl)cc2)CC1)CCC3 (stereo not given)
inactive: 1 nM 0.36% | 8.33 nM -1.45% | 100 nM -2.5% | 833.33 nM -2.84% | 10000 nM -3.25%

c1cnc(N2CCN(Cc3ccc4c(c3)OCO4)CC2)nc1 [piribedil]
inactive: 1 nM -0.1% | 100 nM 1.85% | 833.33 nM -0.64% | 10000 nM 0.85%
active: 8.33 nM 15.4%

CCCC(CCC)C(=O)NCC(N)=O [valrocemide]
inactive: 1 nM 0.41% | 8.33 nM 1.83% | 100 nM 2.6% | 833.33 nM 0.66% | 10000 nM 3.56%

C=CCN1CC[C@]23c4c5ccc(O)c4O[C@H]2/C(=N/NC(=O)c2ccccc2)CC[C@@]3(O)[C@H]1C5 [naloxone-benzoylhydrazone]
inactive: 1 nM -0.04% | 8.33 nM 0.97% | 100 nM 0.75% | 833.33 nM 5.45% | 10000 nM 0.69%

CC(=O)O[C@H]1CC[C@@]2(C)C(=CC[C@@H]3[C@@H]2CC[C@]2(C)C(=O)CC[C@@H]32)C1 [prasterone-acetate]
inactive: 1 nM -0.78% | 8.33 nM 2.86% | 100 nM 3.18% | 833.33 nM 4.82% | 10000 nM -2.88%

COc1cc(C(C)=O)ccc1OCCCN1CCC(c2noc3cc(F)ccc23)CC1 [iloperidone]
inactive: 1 nM -1.11% | 8.33 nM -0.19% | 100 nM 0.99% | 833.33 nM -0.53% | 10000 nM -3.95%

Cn1cc(-c2cnn3c(N)c(Br)c([C@@H]4CCCNC4)nc23)cn1
inactive: 1 nM 0.61% | 8.33 nM 0.92% | 100 nM 2.32% | 833.33 nM 2.1% | 10000 nM 0.48%

CC(C)NC[C@@H](O)COc1ccc(CC(N)=O)cc1 (racemic) [atenolol-(+/-)]
inactive: 1 nM -2.25% | 8.33 nM 0.225% | 100 nM 0.74% | 833.33 nM 0.24% | 10000 nM -0.8%

CCN(CC)CCOc1ccc(Nc2ncc3cc(-c4c(Cl)cccc4Cl)c(=O)n(C)c3n2)cc1
inactive: 1 nM -0.79% | 8.33 nM -0.21% | 100 nM -2.93% | 833.33 nM -9.61% | 10000 nM -31.3%

COc1cc2c(cc1OC)C(=O)C(CC1CCN(Cc3ccccc3)CC1)C2 (stereo not given) [donepezil]
inactive: 1 nM -2.44% | 8.33 nM -3.45% | 100 nM -1.84% | 833.33 nM -1.28% | 10000 nM -8.45%

CCOc1cc2ncc(C#N)c(Nc3ccc(OCc4ccccn4)c(Cl)c3)c2cc1NC(=O)/C=C/CN(C)C [neratinib]
inactive: 1 nM 0.12% | 8.33 nM -2.36% | 100 nM -7.88% | 833.33 nM -0.85% | 10000 nM -8.5%

O=C[C@H](O)[C@@H](O)[C@H](O)CO [xylose]
inactive: 1 nM 2.36% | 8.33 nM 1.7% | 100 nM -0.84% | 833.33 nM -1.64% | 10000 nM -4.41%

O=C(c1cncc(Br)c1)N1CCC(N2CCCC2)CC1
inactive: 1 nM -1.15% | 8.33 nM -2.01% | 100 nM -1.71% | 833.33 nM -4.94% | 10000 nM 0.82%

COc1ccc(-c2ccc3c(N4CCOCC4)nc(N4C[C@@H](C)O[C@@H](C)C4)nc3n2)cc1CO
inactive: 1 nM 1.75% | 8.33 nM 0.2% | 100 nM 2.09% | 833.33 nM 0.86% | 10000 nM -2.33%

OCCN(CCO)c1nc(N2CCCCC2)c2nc(N(CCO)CCO)nc(N3CCCCC3)c2n1 [dipyridamole]
inactive: 1 nM -0.67% | 8.33 nM 1.83% | 100 nM 0.53% | 833.33 nM 0.2% | 10000 nM 4.52%

Source: the supplement of paper PMC13380429
